Results published in PubChem BioAssay AID1628 (Sanford-Burnham Center for Chemical Genomics, 2009).
Screen size: about 190,000 compounds; about 930 (0.49%) were called active.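 Rule for the calls: active = z-score of insulin promoter reporter brightness in nuclei below -3 at 5 µM, with at least 500 cells counted; inconclusive = wells with under 500 cells, flagged as toxic or sparse; inactive = the rest.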 Some of the results follow. Entries with a potency or affinity are not part of this list.

Assay: decrease of insulin promoter-GFP reporter – imaging, high-content screening, mouse beta cells (AID 1628)
Settings: MIN6 insulin promoter GFP reporter, at 5 µM, stronger effect = lower value
With `C=CCN1C(=O)/C(=C\C=C2\N(C)c3ccccc3C2(C)C)SC1=S` the z-score was 15.4 (inactive).
With `Cc1nc2ccc(S(=O)(=O)NC(C(=O)N3CCC(C)CC3)C(C)C)cc2s1` (configuration not stated) the z-score was -4.34 (active).
For `CCCCN1C(=O)/C(=C/C=C2\Oc3ccccc3N2CC)SC1=S`, the z-score was 16.7 (inactive).
In the case of `CCCN1CCc2c(sc(NC(=S)NC(=O)c3ccccc3)c2C#N)C1`, the z-score was 5.2 (inactive).
For `O=C(CNC(=O)c1ccco1)OCC(=O)c1ccccc1`, the z-score was 4.35 (inactive).
For `Cc1cc(C)cc(N=Cc2[nH]c3ccc(Br)c(Cl)c3c2O)c1`, the z-score was 13.9 (inactive).
For `O=C(c1ccco1)N1CCN(C(=O)N2c3ccccc3Sc3ccccc32)CC1`, the z-score was -3.22 (active).
For `CC(=O)OC(C(=O)NCc1ccc(F)cc1)c1ccccn1` (configuration not stated), the z-score was 3.91 (inactive).
In the case of `COc1ccc(S(=O)(=O)N(CCCN2CCCC2=O)Cc2cc3c(C)ccc(C)c3[nH]c2=O)cc1`, the z-score was -4.34 (active).
In the case of `CCN1/C(=C/c2cc[n+](CCCS(=O)(=O)[O-])c3ccccc23)Sc2ccccc21`, the z-score was 6.08 (inactive).
For `COc1ccc(-c2csc(N(CCCN3CCOCC3)C(=O)c3ccco3)n2)cc1`, the z-score was -4.01 (active).
In the case of `COc1cccc(/C=N/n2c(=O)[nH]c3ccccc32)c1OC`, the z-score was -4.61 (active).
In the case of `Cc1cc(C)nc(SCc2ccc(C(=O)N/N=C/c3cccc(O)c3O)cc2)n1`, the z-score was -3.45 (active).
In the case of `CCN(CC)c1ccc(/C=C/c2cc(-c3ccccc3)c3ccccc3n2)cc1`, the z-score was 15.3 (inactive).
With `CN(C)S(=O)(=O)Oc1cccc(C(=O)Nc2ccc([N+](=O)[O-])cc2)c1` the z-score was 3.38 (inactive).
With `COc1ccccc1C(c1nnnn1Cc1ccccc1)N1CCN(c2nc3ccccc3s2)CC1` (configuration not stated) the z-score was -5.06 (active).
With `CCOC(=O)c1c(C)nn(Cc2cccc(Cl)c2)c1N` the z-score was -5.31 (active).
For `Nc1nc(N2CCN(C(=O)c3ccco3)CC2)nc2ccc(Br)cc12`, the z-score was -3.6 (active).
In the case of `CCN(CC)c1ccc(/C=C/C(=O)c2ccc(Br)cc2)cc1`, the z-score was 8.04 (inactive).
In the case of `Cc1cc(C)cc(N(CC(=O)Nc2cccc(C)n2)S(=O)(=O)c2c(C)noc2C)c1`, the z-score was 2.42 (inactive).
In the case of `CN1CCN(CC(=O)Nc2sc3c(c2C#N)CCC(C(C)(C)C)C3)CC1` (configuration not stated), the z-score was -3.27 (active).
In the case of `CCCC1CC(=O)OC1(C)C(=O)CSc1n[nH]c(-c2ccccc2)n1` (configuration not stated), the z-score was -5.89 (active).
In the case of `Cc1nc([N+](=O)[O-])c(N2CCN(Cc3ccccc3)CC2)n1Cc1ccccc1`, the z-score was -3.12 (active).
With `CCCN1C(=O)c2cccc3c(N4CCCCC4)ccc(c23)C1=O` the z-score was 3.75 (inactive).
With `O=C(Nc1ccccc1)C(O)C(O)C(=O)Nc1ccccc1` (configuration not stated) the z-score was -0.63 (inactive).
In the case of `Cc1cccc(OCCCCCn2ccnc2)c1C`, the z-score was -4.58 (active).
For `CCOC(=O)N1CCN(C(=O)NC2CCCCC2)CC1`, the z-score was 3.74 (inactive).
With `CSC(=Nc1cccc(C)c1)NC#N` the z-score was -5.35 (active).
For `CCc1ccccc1NC1=CC(=O)CC(C)(C)C1`, the z-score was 1.6 (inactive).
In the case of `COc1cc(/C=C/C(=O)c2ccccc2O)cc(OC)c1OC`, the z-score was -0.68 (inactive).
With `Cc1noc(C)c1S(=O)(=O)N1CCC(C(=O)N2CCN(C3CCCC3)CC2)CC1` the z-score was 3.05 (inactive).
In the case of `CCOc1ccc2nc(NCCCNS(=O)(=O)c3ccc(C)cc3)c(C#N)cc2c1`, the z-score was 1.84 (inactive).
In the case of `CCn1c(NCCc2ccc(OC)c(OC)c2)nc2c1c(=O)n(C)c(=O)n2C`, the z-score was -5.44 (active).
For `OC1(c2cn(Cc3ccccc3)nn2)CCCCC1`, the z-score was 5.88 (inactive).
For `Cc1ccccc1NC(=O)c1cc(C(=O)c2cc(Cl)ccc2O)cn(-c2ccccc2C)c1=O`, the z-score was -3.14 (active).
For `O=C(NCCCCc1ccccc1)c1ccc(Br)o1`, the z-score was 1.07 (inactive).
For `Cc1ccc(Nc2nc3c([nH]2)c(=O)n(C)c(=O)n3C)cc1`, the z-score was 3.32 (inactive).
With `S=C(Nc1ccc(Oc2ccc(NC(=S)NC3CCCCC3)cc2)cc1)NC1CCCCC1` the z-score was -5.62 (active).
With `O=C(NCCCN1CCCCCC1)C1CC(=O)N(C2CCCC2)C1` (configuration not stated) the z-score was 4.02 (inactive).
For `O=C(c1ccc2c(c1)OCO2)N1CCc2ccccc2C1`, the z-score was -0.76 (inactive).
For `O=C(N/N=C/c1ccc(O)cc1O)c1ccc(CN2C(=O)c3cccc4cccc2c34)cc1`, the z-score was -3.91 (active).
In the case of `Fc1ccc(C2NCCn3cccc32)cc1` (configuration not stated), the z-score was 3.94 (inactive).
For `Cc1cc2c(ncn2C)c(NS(=O)(=O)c2ccccc2Cl)c1C`, the z-score was -4.59 (active).
For `CCC(C)(C)n1nnnc1C(c1cccc(C#N)c1)N1CCN(c2cccc(C)c2C)CC1` (configuration not stated), the z-score was -3.1 (active).
For `COc1cc(NC(=O)Cn2cnc3sc(C)c(S(=O)(=O)N4CCN(C)CC4)c3c2=O)cc(OC)c1OC`, the z-score was 1.41 (inactive).
With `CN1CC=C2C(C#N)=C(N)C(C#N)(C#N)C(Cc3ccccc3)C2C1` (configuration not stated) the z-score was 3.5 (inactive).
In the case of `COC(=O)c1cc2occc2n1Cc1c(F)cccc1Cl`, the z-score was 3.08 (inactive).
In the case of `N#C/C(=C\c1ccc(N2CCOCC2)o1)C(=O)NCCc1ccccc1`, the z-score was 4.72 (inactive).
For `CC(=O)Oc1ccc2c(=O)c(-c3ccccc3)c(C)oc2c1`, the z-score was -0.21 (inactive).
In the case of `CC(C)NC(=O)/C(C#N)=C\c1ccc(N(C)C)o1`, the z-score was 11.5 (inactive).
For `O=C1S/C(=C/c2ccc(N3CCOCC3)o2)C(=O)N1Cc1c(F)cccc1Cl`, the z-score was 3.83 (inactive).
In the case of `c1cncc(-c2nn[nH]n2)c1`, the z-score was -1.32 (inactive).
With `Cc1noc(/C=C/c2ccc(-c3ccccc3Cl)o2)c1[N+](=O)[O-]` the z-score was 8.03 (inactive).
With `Cn1c(=O)n(Cc2ccccc2F)c(=O)c2c1nc1n2CCN1Cc1ccco1` the z-score was 2.8 (inactive).
For `CCN(CC)c1ccc(/C=C(\C#N)c2nc(-c3cccs3)c(NC(C)=O)s2)cc1`, the z-score was 16.9 (inactive).
In the case of `Cc1ccccc1-n1c(=O)c2ccccc2n(CC(=O)NCc2ccco2)c1=O`, the z-score was 3.06 (inactive).
For `CCn1cc(C(=O)NCCN(C)CCc2ccccc2)c(=O)c2cc(S(=O)(=O)N(C)C)ccc21`, the z-score was 3.87 (inactive).
For `O=C(c1ccco1)N(Cc1ccccc1)c1cccc([N+](=O)[O-])c1`, the z-score was 2.28 (inactive).
In the case of `O=C(COC(=O)Cn1cnc2ccccc2c1=O)Nc1cc(Cl)ccc1[N+](=O)[O-]`, the z-score was -4.27 (active).
In the case of `C=CCN1C(=O)c2cccc3c(N4CCCCC4)ccc(c23)C1=O`, the z-score was 5.61 (inactive).
For `COc1ccccc1C(=O)NNC(=O)C(=O)NC(C)(C)C`, the z-score was 3.28 (inactive).
For `CCn1c(SCC(=O)Nc2cc(OC)c(OC)c(OC)c2)nnc1-c1cccs1`, the z-score was -4.1 (active).
In the case of `Cn1c(C(=O)N2CCC(C(=O)N3CCN(Cc4ccc5c(c4)OCO5)CC3)CC2)cc2sccc21`, the z-score was 4.67 (inactive).
For `C/C=C/c1ccc(OCCCN2C(=O)NC(C)(C)C2=O)c(OC)c1`, the z-score was -0.86 (inactive).
In the case of `O=C(NCc1ccccn1)c1ccc(Cn2cc(Br)cn2)o1`, the z-score was -3.96 (active).
In the case of `CCN(C(=O)COC(=O)c1cccnc1Nc1cccc(C(F)(F)F)c1)C1CCS(=O)(=O)C1` (configuration not stated), the z-score was -4.37 (active).
In the case of `CC(C)N=c1scc(-c2ccco2)n1/N=C/c1ccc(O)c(O)c1`, the z-score was -5.1 (active).
With `Cc1ccc(SCc2cc(-c3ccc(Cl)cc3)no2)cc1` the z-score was 3.09 (inactive).
For `CCN(CC)S(=O)(=O)c1cccc(-c2nnc(SCCCC(=O)c3ccc(F)cc3)o2)c1`, the z-score was -4.17 (active).
In the case of `CCOc1cc2[nH]c(=O)n(CCC(=O)NCCc3ccc(OC)c(OC)c3)c(=O)c2cc1OCC`, the z-score was 1.44 (inactive).
For `O=C(CN1CCN(C(=O)c2ccco2)CC1)Nc1ccccc1-c1ccccc1`, the z-score was -4.53 (active).
For `O=c1[nH]c2ccc(NS(=O)(=O)c3ccc([N+](=O)[O-])cc3)cc2[nH]1`, the z-score was 2.55 (inactive).
With `Cc1cccc2cc3c(N)c(C(=O)N4CCCc5ccccc54)sc3nc12` the z-score was 6.25 (inactive).
For `CCNc1ccc2noc3c2c1C(=O)c1ccccc1-3`, the z-score was 4.91 (inactive).
For `O=C(NN=C1CCN(Cc2ccccc2)CC1)c1cccc(S(=O)(=O)Nc2ccccc2Cl)c1`, the z-score was 3.03 (inactive).
In the case of `COc1ccc(C2C(C(C)=O)=C(C)N=c3s/c(=C\c4cc(C)n(C)c4C)c(=O)n32)c(OC)c1` (configuration not stated), the z-score was 8.76 (inactive).
For `COc1cc(/C=N/NC(=S)Nc2cccc(Cl)c2C)ccc1OCC(=O)N1CC(C)OC(C)C1` (configuration not stated), the z-score was -3.25 (active).
With `Cc1cc(C(=O)COc2ccc(-c3nnco3)cc2)c(C)n1Cc1ccccc1` the z-score was -4.66 (active).
For `CCc1ccc(NC(=S)NCC2CCCN2CC)cc1` (configuration not stated), the z-score was 3.74 (inactive).
For `Cc1ccc(-c2nnc(N3CCN(C(=O)c4ccco4)CC3)c3ccccc23)cc1`, the z-score was -4.39 (active).
For `Cc1cccc(OCC(=O)NNC(=O)Nc2cccc(Cl)c2)c1C`, the z-score was -5.42 (active).
In the case of `COC(=O)CCC(NC(=O)c1cc(C)oc1C)C(=O)OC` (configuration not stated), the z-score was 0.79 (inactive).
In the case of `COc1ccc(N=c2oc3c(OC)cccc3cc2C(=O)NCc2ccco2)c(OC)c1`, the z-score was -3.31 (active).
With `Cc1cc(Cl)n2nc(C)c(-c3ccc(Cl)cc3)c2n1` the z-score was -5.26 (active).
With `CC(=O)C1=C(C)NC(SCC(=O)c2ccc(Cl)c(Cl)c2)=C(C#N)C1c1ccco1` (configuration not stated) the z-score was 3.16 (inactive).
In the case of `O=c1c([N+](=O)[O-])cccn1Cc1ccc(F)cc1Cl`, the z-score was 3.36 (inactive).
For `Cc1ccc(S(=O)(=O)/N=c2\ccc(Cl)cn2C(F)F)cc1`, the z-score was 2.64 (inactive).
In the case of `Cc1c(Cl)cccc1NC(=O)CN1CCN(CCN=CC2=C(O)CC(c3ccccc3)CC2=O)CC1` (configuration not stated), the z-score was 2.18 (inactive).
For `Cc1ccccc1C(=O)N1CCc2ccccc2C1`, the z-score was 3.99 (inactive).
In the case of `Cc1cc(C)c2nc(NNC(=O)c3cc(-c4cccs4)nc4ccccc34)sc2c1`, the z-score was 3.73 (inactive).
With `CC(/C=N/NC(=O)c1ccncc1)=C\c1ccc(C(C)C)cc1` the z-score was 3.19 (inactive).
With `COc1ccc(NC(=O)CSc2ncccc2C(=O)OC(C)C)cc1OC` the z-score was -5.26 (active).
